Laboratory results reported in the supplement of paper PMC10941209.
A number with no mark means an inactive call.

tested on: Toxoplasma gondii RH 2F1 tachyzoites (intracellular in HFF); test: parasite survival relative to DMSO control; higher = less antiparasitic activity, active = 20 or less; settings: 1 µM; 72 h
Procedure, shortened: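 Survival is the β-galactosidase-derived signal from intracellular Toxoplasma gondii RH-2F1 tachyzoites, expressed as a percentage of infected wells treated with DMSO. HFF cells (5 × 10^3 cells/well, 96-well plates) were infected with 5 × 10^3 parasites in D2 medium for 3 h and then treated with compound at 1 μM for 72 h at 37°C in 5% CO2. After lysis, CPRG was added and absorbance at 570 nm was read at 30 min, with 2 or more biological replicates.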

Going from O=C(O)C[C@H]1CC[C@H](c2ccc(-c3ccc(Nc4ccc(C(F)(F)F)nc4)cn3)cc2)CC1 to Cc1nc(Nc2ccc(F)cc2)nc(N2CCc3ccccc3C2C)c1C (stereo not given), the parasite survival falls from 42.6% to 20.5%.

Compared with COc1c(F)c(F)cc2c(=O)c(C(=O)O)cn(C3CC3)c12, N[C@@H]1CN(c2c(F)cc3c(=O)c(C(=O)O)cn([C@@H]4C[C@@H]4F)c3c2Cl)CC12CC2 is lower in parasite survival: 63.8% for the first, 51.8% for the second.

Going from CCCCCCCCC(CP(=O)(O)C(C)N)C(=O)O (stereo not given) to N[C@H](CCC(=O)N[C@@H](Cc1c[nH]c2ccccc12)C(=O)O)C(=O)O, the parasite survival rises from 62.7% to 84.2%.

Compared with CCc1cc(O)c(Oc2cccnc2N)cc1F, Nc1cc(-c2nc3ccccc3[nH]2)n[nH]c1=O is lower in parasite survival: 44.6% for the first, 43% for the second.

First: C[C@@H](O)[C@H](N)C(=O)NS(=O)(=O)c1cccc(-c2ccc3[nH]ncc3c2)c1
Second: CCc1cc(Nc2cc(=O)n(CCN3CCN(C(=O)c4ccccc4)CC3)c(=O)[nH]2)ccc1C
The parasite survival of the first is higher: 40.1% for the first, 26% for the second.

First: CO[C@@]1(NC(=O)Cc2cccs2)C(=O)N2C(C(=O)O)=C(COC(N)=O)CS[C@@H]21
Second: Nc1nc2c(ncn2COC(CO)CO)c(=O)[nH]1
The parasite survival of the first is lower: 61.6% for the first, 80% for the second.

Compound O=c1nc(N2CCN(CC3CCCCC3)CC2)sc2c([N+](=O)[O-])cc(C(F)(F)F)cc12 has a parasite survival of 43.6%.

For O=C(/C=C\n1cnc(-c2cc(C(F)(F)F)cc(C(F)(F)F)c2)n1)NNc1ccccn1, the parasite survival was 4.89% (active).
For CCc1nc(N)nc(N)c1C#CCc1ccccc1, the parasite survival was 5.77% (active).
